Compound activity as filed in PubChem.
Most compounds without a hit are left out; they make up all but 10% or so of the library.
L3MBTL1 block: qHTS Assay for the Inhibitors of L3MBTL1; Potency, µM (doses to about 57.1 µM), inactives show at the top dose activity, negative = inhibition, hits mostly inhibitors; actives 0.66% (n = 230,000); AID 485360, 2010; Lethal(3)malignant brain tumor-like protein 1 (Homo sapiens), Q9Y468; AlphaScreen L3MBTL1–H3K9me1 peptide binding; further: on the % scale 0 is the no-effect control and ±100 the full control effect; nearly all actives have a fitted effect of over 60% in size
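AlphaScreen assay: L3MBTL1 (50 nM final) was preincubated 30 min at room temperature with biotinylated H3(1-15)K9me1 peptide (75 nM final), then 30 min with library compounds; streptavidin donor and nickel chelate acceptor beads (10 ug/mL final) added, 30 min dark.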
GLS inh: qHTS for Inhibitors of Glutaminase (GLS) | GLS enzymatic activity, qHTS titration | actives 0.21% (n = 410,000) | AID 624170, 2012 | Glutaminase kidney isoform, mitochondrial (Homo sapiens), O94925 | Potency, µM (doses to about 45.5 µM), for inactives: top-dose activity change, negative = inhibition, most hits filed as inhibitors; further: on the % scale 0 is the no-effect control and ±100 the full control effect
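hKGA in 45 mM KH2PO4 (pH 8.2), 0.02% Tween-20 with compound, then 1mM L-Glutamine (stock as added) plus glutamate oxidase/HRP/Amplex red coupling mix. Fluorescence read initially and after 30 min at RT; signal change reflects glutamate formation.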
BAZ2B block: qHTS Assay for Inhibitors of BAZ2B. Bromodomain adjacent to zinc finger domain protein 2B (Homo sapiens), Q9UIF8. AlphaScreen BAZ2B-H3K14Ac peptide displacement. Potency, µM (titrated, usually from 114 µM), for the others: top-dose activity change, negative = inhibition, usual class: inhibitors. actives 4.4% (n = 360,000); further: on the % scale 0 is the no-effect control and ±100 the full control effect; nearly all actives have a fitted effect of over 60% in size
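BAZ2B 50 nM plus b-H3(5-23)K14Ac 50 nM, PBS pH 7.4/0.01% Tween-20, 30 min RT; compound added (max 110 uM), 30 min RT; streptavidin donor/Ni-chelate acceptor beads 10 ug/mL final, 20 min dark; AlphaScreen read.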
JMJD2A Tudor inh: qHTS Assay for Inhibitors of JMJD2A-Tudor Domain; Potency, µM (series often up to 114 µM), for the others: top-dose activity change, negative = inhibition, hits mostly inhibitors; Lysine-specific demethylase 4A (Homo sapiens), O75164; AlphaScreen JMJD2A-Tudor / H3K4me3 peptide binding; actives 4.4% (n = 390,000); further: on the % scale 0 is the no-effect control and ±100 the full control effect; nearly all actives have a fitted effect of over 50% in size
Target sequence (O75164 whole entry, looked up, the tested form may be a part): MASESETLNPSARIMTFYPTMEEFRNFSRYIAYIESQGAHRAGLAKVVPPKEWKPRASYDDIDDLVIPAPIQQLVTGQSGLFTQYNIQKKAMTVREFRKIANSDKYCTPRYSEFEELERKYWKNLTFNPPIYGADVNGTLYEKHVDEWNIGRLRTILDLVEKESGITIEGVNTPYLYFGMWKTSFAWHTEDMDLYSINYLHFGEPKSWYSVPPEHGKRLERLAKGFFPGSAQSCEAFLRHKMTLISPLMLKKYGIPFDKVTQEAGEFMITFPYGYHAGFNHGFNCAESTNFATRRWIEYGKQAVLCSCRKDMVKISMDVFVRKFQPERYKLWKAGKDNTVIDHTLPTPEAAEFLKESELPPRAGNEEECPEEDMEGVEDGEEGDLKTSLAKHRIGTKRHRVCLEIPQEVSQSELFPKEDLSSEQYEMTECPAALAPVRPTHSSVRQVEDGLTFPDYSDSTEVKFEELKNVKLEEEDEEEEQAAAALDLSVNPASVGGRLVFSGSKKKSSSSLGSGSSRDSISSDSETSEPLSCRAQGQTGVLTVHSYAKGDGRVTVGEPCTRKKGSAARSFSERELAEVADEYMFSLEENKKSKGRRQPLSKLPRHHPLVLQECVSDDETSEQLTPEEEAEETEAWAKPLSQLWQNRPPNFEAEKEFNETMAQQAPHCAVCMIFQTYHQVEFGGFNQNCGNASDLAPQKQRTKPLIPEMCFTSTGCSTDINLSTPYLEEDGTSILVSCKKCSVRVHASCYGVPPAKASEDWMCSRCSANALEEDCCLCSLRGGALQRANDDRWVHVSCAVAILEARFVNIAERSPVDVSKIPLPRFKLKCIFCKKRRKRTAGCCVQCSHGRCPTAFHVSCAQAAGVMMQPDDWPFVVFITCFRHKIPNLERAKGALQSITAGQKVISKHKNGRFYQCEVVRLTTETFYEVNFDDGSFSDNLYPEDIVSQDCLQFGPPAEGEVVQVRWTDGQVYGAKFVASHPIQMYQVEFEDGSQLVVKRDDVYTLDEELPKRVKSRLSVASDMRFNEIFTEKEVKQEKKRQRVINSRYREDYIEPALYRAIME
G9a block: qHTS Assay for Inhibitors of Histone Lysine Methyltransferase G9a; Histone-lysine N-methyltransferase EHMT2 (Homo sapiens), Q96KQ7; G9a H3K9 monomethylation, AlphaScreen, 2 h; Potency, µM (highest dose often 102 µM), without a hit: at the top dose activity, negative = inhibition, usual class: inhibitors; actives 8.8% (n = 350,000); AID 504332, 2011; further: on the % scale 0 is the no-effect control and ±100 the full control effect; nearly all actives have a fitted effect of over 75% in size
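Step 1: enzyme (final 20 nM) with compound, 15 min RT. Step 2: substrate peptide 500 nM and SAM 20 uM, 2 h RT. Step 3: anti-H3K9me1 antibody and AlphaScreen beads, 10 min, then plate read.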
HP1b binding inh: HTS for Inhibitors of HP1-beta Chromodomain Interactions with Methylated Histone Tails; AID 540317, 2011; AlphaScreen HP1-beta / biotin-H3K9me3 peptide binding; Potency, µM (top dose mostly 114 µM), without a hit: at the top dose activity change, negative = inhibition, actives largely listed as inhibitors; actives 0.56% (n = 390,000); further: nearly all actives have a fitted effect of over 70% in size
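Compound inhibition of the preformed complex between 50 nM HP1-beta and 50 nM biotinylated H3K9me3 peptide was read by AlphaScreen. Buffer was PBS pH 7.4 with 0.01% Tween-20. Incubations ran 30 min at room temperature, with 10 ug/mL donor/acceptor beads.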
* = called active by the depositor; ? = inconclusive; · = not tested or not shown; ! = a repeat was not active; [ ] = another dose, or the depositor's remark. The call rests on the fitted dose curve; in most records, active means well fitted curve in the direction sought with a large enough effect; inconclusive means small, poorly fitted or top-dose-only effect, or another doubt; inactive means no such curve, though single readings can be large; an effect the other way counts as inactive or inconclusive. Potency means the concentration at half of the fitted maximal effect.

SMILES	L3MBTL1 block	GLS inh	BAZ2B block	JMJD2A Tudor inh	G9a block	HP1b binding inh
O=C1CC(=O)N(c2cccc(F)c2)N1	0%	1%	-38%	-11%	56µM*	18%
Cc1sc2nc(C3CC3)nc(N3CCN(C(=O)c4ccccc4F)CC3)c2c1C	·	0%	-38%	-31%	45µM*	5%
CC1CN(C(=O)/C=C/c2ccccc2[N+](=O)[O-])CC(C)O1 (stereo not given)	-1%	-4%	-14%	10µM*	-4%	23%[57 µM]
CCOC(=O)c1c(NC(=O)c2ccccc2Cl)sc2c1CCc1ccccc1-2	58%	10µM*	25%	8%	4.5µM*	13%
CN1C(=O)c2oc3ccc(Br)cc3c(=O)c2C1c1ccncc1 (stereo not given)	6%	·	4%	·	16µM*	·
CN(CCCNC(=O)c1cc2c(=O)n(C)c3ccccc3c2s1)Cc1ccccc1	·	-4%	·	-13%	-4%[59 µM]	22%
O=C(Cc1ccc(-n2c(=S)[nH]c3ccccc3c2=O)cc1)N1CCC(N2CCCCC2)CC1	·	-4%	?	-19%	50µM*	15%
COCCNC(=O)c1ccc(N2CC3CC(C2)c2cccc(=O)n2C3)c(NC(=O)c2ccc(F)cc2)c1 (stereo not given)	·	-2%	-13%	-10%	·	7%
COc1ccc(OC)c(NC(=O)N2CCC3(CC2)Oc2ccccc2C(=O)N3Cc2ccccc2F)c1	·	7%	-35%	?	?	-8%
CCOC(=O)c1ccc(NC(=O)C2CCN(C(=O)c3ccc(OC)c(OC)c3)CC2)cc1	9%	12%	5%	-10%	3%[59 µM]	14%
CCOc1cc(N)c(Cl)cc1C(=O)NCC1CN(Cc2ccc(F)cc2)CCO1 (stereo not given)	·	2%	·	50µM*	0%[59 µM]	10%
CCOC(=O)c1sc2nc(N3CCCC3)c3c(c2c1N)CC(C)(C)OC3	22%	5%	36%	-15%[57.1 µM]	?	42%
O=C(O)CC1S/C(=N/N=C/C=C/c2ccccc2[N+](=O)[O-])NC1=O (stereo not given)	9%	-2%	7%	?	-9%[59 µM]	34%
COc1cc(C2c3c(oc4ccccc4c3=O)C(=O)N2Cc2ccc(C)cc2)ccc1O (stereo not given)	·	0%	4%	4%	4%[59 µM]	?
CC(=O)c1ccc(NC(=O)CNCC(c2ccccc2)N(C)C)cc1 (stereo not given)	-24%	-19%	1%	2.8µM*	14µM*	9%
CN(CCOCCOc1ccc(F)cc1)Cc1ccccc1	-4%	15%	79µM*	13µM*	?	?
COc1cc2ccc3c(CCN(C)C)cc(OC)c(OC)c3c2cc1OC	-3%	7%	-39%	-29%	·	-1%
Cc1cccc(N(CC(=O)N(C)Cc2ccccc2)S(=O)(=O)c2ccccc2)c1C	·	-2%	1%	-2%	-44%[59 µM]	46%
Cc1c(CN2CCN(CC(C)(C)C)C(CCO)C2)[nH]c2ccccc12 (stereo not given)	-7%	14%	-33%	-13%	71µM*	-3%
CC(=O)c1ccc(S(=O)(=O)N2CCN(C(=O)c3ccc(COc4ccccc4)o3)CC2)cc1	-2%	2%	-3%	-28%	50µM*	6%
N#CC1=C(SCC(N)=O)NC2=C(C(=O)c3ccccc32)C1c1ccc(Cl)cc1 (stereo not given)	-7%	-22%	-2%	-34%	50µM*	21%
COc1ccc(CNCc2ccncc2)c(OC)c1	33%	0%	27%	-13%	·	29%
COc1ccc(CCNC(=O)CCc2c(C)c3cc4c(C)c(C)oc4cc3oc2=O)cc1	·	-13%	-5%	-8%	-2%[59 µM]	3%
CCOC(=O)c1cc(-c2ccccc2)nn1CCC#N	-6%	8%	5%	-19%	10%	32%
Cc1ccc2oc(=O)c3cc(C(=O)Nc4ccc(C)c(F)c4)sc3c2c1	·	4%	1%	5%	6%[59 µM]	33%
SMILES	L3MBTL1 block	GLS inh	BAZ2B block	JMJD2A Tudor inh	G9a block	HP1b binding inh
CC(=O)Nc1ccc(C)cc1-c1nc2ccccc2n(CC(=O)c2ccc(C)c(C)c2)c1=O	·	6%	-1%	-7%	-8%[59 µM]	23%
C=CC1=C(C(=O)O)N2C(=O)C(NC(=O)/C(=N\O)c3csc(N)n3)C2SC1 (stereo not given)	·	?	·	·	1%[2.33 µM]	·
CCOc1ccc(/C(O)=C2/C(=O)C(=O)N(c3nc(C)c(C)s3)C2c2ccco2)cc1 (stereo not given)	-9%	7%	-37%	?	45µM*	6%
Cc1ccc(S(=O)(=O)NCC(=O)NCC(=O)OCc2c(F)cccc2Cl)cc1	-21%	2%	3%	-5%	8.9µM*	18%
CC(=O)N1CCC2(CCCN(c3ccccn3)C2)CC1	·	·	·	·	1%[12.7 µM]	·
CCOC(=O)C1=C(N)n2c(s/c(=C/c3ccccc3)c2=O)=C(C(=O)OCC)C1c1ccccc1 (stereo not given)	-4%	·	-24%[57.1 µM]	·	12%	·
Clc1ccc(CNc2ncccn2)cc1	·	-21%	-17%	5%	-6%	27%
CSc1ccc(/C=N/Nc2ccc(Cl)c(C(=O)O)c2)cc1	-6%	-19%	-37%	-36%	10µM*	1%
O=C(CSc1ccccc1C(=O)O)c1ccccc1	·	2%	0%	-3%	0%[59 µM]	39%
O=C1NN(c2cccc(Br)c2)C(=O)/C1=C/c1ccc(-c2cc([N+](=O)[O-])ccc2O)o1	·	-14%	2.2µM*	?	-156%[59 µM]	?
COC(=O)CN1C(=S)N(c2ccc(OC)cc2)C(=O)/C1=C/c1ccc(N2CCOCC2)cc1	-8%[11.4 µM]	6%	28µM*	?	32µM*	?
COc1ccc2cc3c(N)nn(C(=O)c4ccc(OC)c(OC)c4)c3nc2c1	14%	-4%	79µM*	-27%	?	27%
CCN(CC)c1ccc(NC(=O)C2=CC=CN3CCS(=O)(=O)N=C23)cc1	-9%	42%	45µM*	?	?	-23%
CCC(C)N=C1Sc2nc3ccc(C)cc3cc2CN1CCOC (stereo not given)	15%	-8%	-19%	45µM*	5µM*	-10%
Cc1ccc(NC(=S)NN2CCN(C)CC2)c(C)c1	8%	-6%	1%	-7%	7%[59 µM]	42%
CC12CCC(=O)N1C(C(=O)Nc1nnc(SCc3ccccc3F)s1)CS2 (stereo not given)	·	30%	-25%	-20%	79µM*	22%[57 µM]
